aSyn UTR act – Activators working through SNCA 5'UTR binding (MLPCN) | activity score, % (tested at 7.5 µM), hits read low | alpha-synuclein 5'UTR reporter, activators screen | AID 1814 | hit rate 7.1% among 300,000; in the data active = activity score below about -60%
Large screens that a line does not name were inactive. Not all results are given here.

Oc1ccccc1/C=N/Nc1nccnc1Cl	none
COc1ccc(C)cc1NC(=O)Nc1ccc(C(=O)N2CCCC2)cc1	aSyn UTR act -64
Cc1cc(C(=O)CSc2nc3ccccc3o2)c(C)n1C1CC1	aSyn UTR act -165
Cc1ccc(OC(=O)COc2ccccc2C)c(-n2nc3ccccc3n2)c1	aSyn UTR act -233.1
O=C(Nc1cccnc1Cl)c1cc2ccccc2o1	aSyn UTR act -166
CN(C)CCCN(C(=O)c1ccc2c(c1)CCCC2)c1nc2ccc(Cl)cc2s1	aSyn UTR act -69.8
Cc1ccc(COn2c(-c3ccc(Cl)cc3)nc3ccc([N+](=O)[O-])cc32)cc1	aSyn UTR act -198.2
Cc1cc(C)n(C(=O)c2cc3sccc3[nH]2)n1	aSyn UTR act -82.0
S=C(NN=C1CCCCCC1)Nc1ccc(Cl)cc1	aSyn UTR act -70.6
CCOC(=O)c1cc2c(C)n(-c3ccc(C)cc3)c(C)c2ccc1=O	aSyn UTR act -64
Fc1cccc(/C=N/Nc2cc(N3CCOCC3)ncn2)c1	aSyn UTR act -108
O=C(CSc1nnc(SCc2cccc3ccccc23)s1)N/N=C/c1c[nH]c2ccccc12	aSyn UTR act -78.2
CSc1nsc(N/N=C/c2ccccc2)c1C#N	aSyn UTR act -150
Nc1c(C(=O)c2ccccc2)oc2ccc(Br)cc12	aSyn UTR act -255.8
Cc1[nH]n(-c2ccccc2)c(=O)c1N=Nc1c(O)cc(S(=O)(=O)N(C)C)c2ccccc12	none
Fc1cc2[nH]c(=S)[nH]c2cc1Cl	none
C/C(=N\NC(=O)c1ccc(Cl)cc1)c1ccccn1	aSyn UTR act -63
Fc1ccc(N/N=C/C=C/c2ccccc2)c(F)c1	aSyn UTR act -159
O=C(Nc1ccccc1F)c1ccc(-c2cccc([N+](=O)[O-])c2)o1	aSyn UTR act -141
COc1ccc(-c2nsc3c(N4CCCCC4C)ncnc23)cc1 (stereo not given)	none
O=C(Nc1ccncc1)c1cc(-c2cccc(Br)c2)nc2ccccc12	none
CN(C)N=Nc1ccc(-c2cn(Cc3ccccc3)cn2)cc1	aSyn UTR act -74.2
c1ccc(COc2ccc(OCCCNC3CCCC3)cc2)cc1	aSyn UTR act -70.3
ClC1(Cl)CC1CSc1nc2ccccc2[nH]1 (stereo not given)	aSyn UTR act -77
Cc1cc(NCCCN)nc(-c2ccccc2O)n1	aSyn UTR act -69
CCOc1cccc2sc(N(CCCN(C)C)C(=O)c3ccc(S(=O)(=O)N(C)Cc4ccccc4)cc3)nc12	none
O=C(CSCc1cccc(Br)c1)N1CCOCC1	aSyn UTR act -67.1
CN(C)CCCn1cnc2c(c1=N)C(c1ccccc1)c1ccc3ccccc3c1O2 (stereo not given)	none
O=C(Nc1ccc(N2CCOCC2)c(Cl)c1)c1cc2ccccc2o1	aSyn UTR act -204
COC(=O)/C=C/c1cnc2ccccc2c1	aSyn UTR act -92
CCC(=O)CCC(=O)c1ccc2ccccc2c1	aSyn UTR act -92
Oc1ccccc1/C=N/NC(=S)NC1CC2CCC1C2 (stereo not given)	aSyn UTR act -83.0
CCc1ccc2nc(N3CCN(C(=O)C(C)(C)C)CC3)sc2c1	aSyn UTR act -98
Cc1ccc2c(Cl)c(C(=O)NCC3CCCO3)sc2c1 (stereo not given)	aSyn UTR act -137.3
O=C(Nc1ccc(N2CCCCC2)c(Cl)c1)c1cccnc1	aSyn UTR act -313
O=C(CN1C(=O)CCC1=O)Nc1nc(-c2ccc(Cl)s2)cs1	aSyn UTR act -64
O=C(NC1=NCCS1)c1csc2ccccc12	aSyn UTR act -183
Cc1cc(C)nc(NC(=O)c2ccc3c(c2)OCO3)c1	aSyn UTR act -94
COc1ccccc1-c1cc(C(=O)Nc2ccc(F)cc2F)no1	aSyn UTR act -155
O=C(COC(=O)c1ccccn1)Nc1nc(-c2ccccc2)cs1	aSyn UTR act -80
Cc1ccc(SCC(=O)N2CCc3ccccc32)cc1	aSyn UTR act -171.4
CC(=O)Nc1nc2ccc(NC(=O)c3ccco3)cc2s1	aSyn UTR act -77.1
Cc1ccc(C(=O)Nc2scc(-c3ccccc3)c2C(=O)O)cc1	aSyn UTR act -91.8
CCOC(=O)c1cnn(-c2ncnc3c2oc2ccccc23)c1N	aSyn UTR act -98.4
CN(C)c1ccc(-c2ccc3c(=O)c4ccccc4n(C)c3c2)cn1	aSyn UTR act -106
O=C(/C=C/c1ccccc1)c1ccc2c(c1)OCCCCO2	aSyn UTR act -197.6
Cn1c(=NC(=O)COc2ccccc2)sc2cccc(F)c21	aSyn UTR act -150
Cc1ccc2nsnc2c1NC(=S)NC(=O)c1ccco1	aSyn UTR act -93.7
CC(=Nc1ccccc1)C1=C(O)CSC1=O	aSyn UTR act -94.6
C/C(=N\NC(=O)COc1ccc(C(C)(C)C)cc1)c1ccc(-n2ccnc2)cc1	aSyn UTR act -132.7
CC(=O)c1cccc(N/C=C\C(=O)c2ccc(C)cc2)c1	aSyn UTR act -159
N#Cc1c(NC(=O)CSc2ncn[nH]2)sc2c1CCCC2	none
Nc1c(C(=O)N/N=C/c2ccccc2)cnn1-c1ccccc1	aSyn UTR act -107.7
NC(N)=N/N=C/c1ccc(OCc2ccccc2)c(OCc2ccccc2)c1	none
COc1ccc(C(=O)N2CCN(Cc3ccc4c(c3)OCO4)CC2)cc1[N+](=O)[O-]	none
CCOc1ccc(-c2nnc(SCC(=O)N3CCCC3)o2)cc1	aSyn UTR act -101
C=CCn1c(=O)c2ccccc2n2c(Sc3nnnn3-c3ccccc3)nnc12	aSyn UTR act -74
O=[N+]([O-])/C=C/c1cn(Cc2ccc(Cl)cc2)c2ccccc12	none
COc1ccc2c(c1)C(=O)/C(=C/C=C/c1ccccc1)CC2	aSyn UTR act -115
Cc1cc2ncn(/N=C/c3ccc([N+](=O)[O-])s3)c2cc1C	aSyn UTR act -117
CC(=O)N(C)c1ccc(NC(=O)Nc2ccccc2C)cc1	aSyn UTR act -107
O=C(Nc1ccccn1)c1ccc2c(c1)S(=O)(=O)c1ccccc1C2=O	aSyn UTR act -90
O=C(O)CN1C(=O)/C(=C\c2cccc(OCc3ccc(Cl)cc3Cl)c2)SC1=S	aSyn UTR act -105.5
O=C(NNC(=O)c1cnccn1)c1ccc(Cl)c(Cl)c1	none
Cc1ccc(CN=c2c([N+](=O)[O-])nn(-c3ccc4c(c3)OCCO4)n2O)cc1	aSyn UTR act -132
CCCCC(=O)Nc1cnc(NC(=O)c2cccs2)cc1C	aSyn UTR act -127
Cc1cc2nc(SCCN3CCCC3)[nH]c2cc1C	aSyn UTR act -67.7
Cc1ccc(C(=O)CC(c2cccs2)S(=O)(=O)c2ccc(C)cc2)cc1 (stereo not given)	aSyn UTR act -118
Cc1ccc(-n2[nH]c(C)c(C=NCc3ccncc3)c2=O)cc1	aSyn UTR act -65.3
Cc1ccccc1/C=N/Nc1ncnc2nc[nH]c12	aSyn UTR act -71
O=[N+]([O-])c1ccc(Nc2ccc3ccccc3c2)nc1	aSyn UTR act -168
N/C(=N\OC(=O)c1ccc(Cl)cc1Cl)c1cccnc1	aSyn UTR act -70
CC(C)(C)n1cnc2cc(NCc3ccc(Br)cc3)ccc21	aSyn UTR act -92.4
COc1cccc2sc(NC(=O)c3ccc(Br)s3)nc12	aSyn UTR act -146.4
